Compounds with a hit are over-represented: about 8.1% of the library has one in this group of screens.
SW480 rereplic = inducers of DNA re-replication in SW480 colon cancer cells | SW480 DNA re-replication, Hoechst DNA content imaging, 48 h | Potency, µM (top dose mostly 46.1 µM), without a hit: top-dose re-replication activation, hits mostly activators | 1.8% of 340,000 active; also: % of control where 0% means no effect; nearly all actives have a fitted effect of over 55% in size
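Image-based read-out: total Hoechst fluorescence of nuclei (405 nm excitation, 500-530 nm emission), with hits raising the fraction of high-intensity nuclei. SW480 colon cells incubated 48 hr with compounds at 37 C.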
KB-V1 MDR tox = KB-V1 MDR subline cytotoxicity. 3.4% of 400,000 active. AID 1347076. KB-V1 MDR cells viability, CellTiter-Glo, 72 h. Potency, µM (highest dose often 46.1 µM), hits mostly cytotoxic; also: % is scaled to controls: 0 for no effect and ±100 for the full control effect; nearly all actives have a fitted effect of over 60% in size
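Following 72 h at 37 degrees C with compound, KB-V1 cell viability was read by CellTiter-Glo luminescence, medium being phenol-red-free DMEM plus 10% FBS; concentration-response parameters came from normalized, curve-fitted qHTS data.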
MCF10A rerep = DNA re-replication induction in MCF 10a cells. MCF 10A DNA re-replication, Hoechst nuclear intensity, 48 h. AID 624296. 2.9% of 350,000 active. Potency, µM (highest dose often 46.1 µM), for inactives: at the highest dose activity, positive = re-replication, usual class: activators; also: % of control where 0% means no effect; nearly all actives have a fitted effect of over 50% in size
ELG1 DNA repair = ELG1-dependent DNA repair inhibition. HEK293T ELG1-luciferase reporter, luminescence, 16 h; DNA damage induced by 5-fluorouridine. Potency, µM (titrated, usually from 46.1 µM), for the others: at the highest dose activity change, negative = inhibition, most hits filed as inhibitors. 2.3% of 330,000 active; also: % is scaled to controls: 0 for no effect and ±100 for the full control effect; nearly all actives have a fitted effect of over 55% in size
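Luminescence from the luciferase reporter, measured 30 min after ONE-Glo reagent at room temperature, was the read-out. Beforehand, 2,000 cells per well were exposed for 16 hr at 37 °C to 5-fluorouridine together with compound or vehicle.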
KB-3-1 cytotox = kills parental KB-3-1 adenocarcinoma cells | KB-3-1 viability, CellTiter-Glo ATP luminescence, 72 h | Potency, µM (titrated, usually from 46.1 µM), hits mostly cytotoxic | 1.4% of 400,000 active | AID 1347075; also: % is scaled to controls: 0 for no effect and ±100 for the full control effect; nearly all actives have a fitted effect of over 60% in size
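Here the drug-naive KB-3-1 line serves as comparator for MDR sub-line selectivity; cells received compound titrations, 72 h at 37 °C, then CellTiter-Glo readout.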
An asterisk follows results filed as active; [ ] = dose if it differs, or a comment. Calls follow the shape of the dose curve; as a rule, active = well fitted curve in the direction sought with a large enough effect; inconclusive = small, poorly fitted or top-dose-only effect, or another doubt; inactive = no such curve, though single readings can be large; an effect the other way counts as inactive or inconclusive. Potency is read from the fitted curve at half-maximal effect.

How did O=C1NC(=O)C(CCc2ccncc2)(Cc2cccc(Cl)c2Cl)C(=O)N1c1ccc(Br)cc1 (stereo not given) do in these assays?
SW480 rereplic: 12µM*; KB-V1 MDR tox: 8.2µM*; MCF10A rerep: 4.6µM*; ELG1 DNA repair: 16µM*; KB-3-1 cytotox: 5.2µM*

Results for CSc1ccc(C(=O)C2CCCN(Cc3cc4ccccc4[nH]3)C2)cc1 (stereo not given) ?
SW480 rereplic: 8%; KB-V1 MDR tox: inconclusive; MCF10A rerep: 1%[9.22 µM]; ELG1 DNA repair: inconclusive; KB-3-1 cytotox: inactive

Results for O=C(O)c1ccc(-[n+]2c(-c3ccccc3)cc(-c3ccccc3)cc2-c2ccccc2)cc1 ?
SW480 rereplic: -8%; KB-V1 MDR tox: inactive; MCF10A rerep: -5%; ELG1 DNA repair: -6%; KB-3-1 cytotox: inactive

What do the screens show for `FC(F)(F)c1ccc2c(c1)ncn2C1CCN(Cc2nnnn2C2CCCCC2)CC1`?
SW480 rereplic: -1%; KB-V1 MDR tox: 7.3µM*; MCF10A rerep: 18%; ELG1 DNA repair: inconclusive; KB-3-1 cytotox: inconclusive

Results for c1ccc(CNC2CCCCCCC2)cc1 (tested in a mixture with another compound) ?
SW480 rereplic: -1%; KB-V1 MDR tox: 23µM*; MCF10A rerep: 3%; KB-3-1 cytotox: inactive

How did Clc1ccc([C@@H](OCCN2CCCCC2)c2ccccc2)cc1 do in these assays?
SW480 rereplic: 4%[20.6 µM]; MCF10A rerep: 11%[20.6 µM]

How did C=C1C(=O)O[C@@H]2C[C@@H](C)[C@@H]3C=CC(=O)[C@@]3(C)[C@@H](OC(=O)CC(=O)O[C@H]3[C@@H]4C(=C)C(=O)O[C@@H]4C[C@@H](C)[C@@H]4C=CC(=O)[C@]43C)[C@H]12 do in these assays?
SW480 rereplic: inconclusive; KB-V1 MDR tox: inactive; MCF10A rerep: inconclusive; ELG1 DNA repair: inconclusive; KB-3-1 cytotox: inactive

How did COc1ccc(CC2C(=O)NC(C)C(=O)N(C)C3C(=O)N(C)C(Cc4ccc(O)c(c4)Oc4ccc(cc4)C3O)C(=O)NC(C)C(=O)NC(C)C(=O)N2C)cc1 (stereo not given) do in these assays?
SW480 rereplic: inconclusive; KB-V1 MDR tox: inactive; MCF10A rerep: 0.26µM*; KB-3-1 cytotox: 0.16µM*

What do the screens show for `CCn1nc(-c2ccccc2)nc2c(=O)n(C)c(=O)nc1-2`?
SW480 rereplic: inconclusive; KB-V1 MDR tox: inactive; MCF10A rerep: 1.5µM*; ELG1 DNA repair: inconclusive; KB-3-1 cytotox: 5.2µM*

How did Cc1nnc2n1-c1ccc(Cl)cc1C(c1ccccc1Cl)=NC2 do in these assays?
SW480 rereplic: 3%; MCF10A rerep: -1%

What do the screens show for `CC(O)C1C=CC=CC(=O)OC2CC3OC4C5OC5(C)C(O)CC4(COC(=O)C(O)C(C)CCO1)C2(C)C31CO1` (stereo not given)?
SW480 rereplic: 1.8µM*; KB-V1 MDR tox: inconclusive; MCF10A rerep: inconclusive; KB-3-1 cytotox: 0.21µM*

What do the screens show for `CC(C)CCNC(=O)CN1C(=O)CN=C(c2ccccc2)c2ccccc21`?
SW480 rereplic: 0%; KB-V1 MDR tox: inactive; MCF10A rerep: -2%; ELG1 DNA repair: 0%; KB-3-1 cytotox: inactive

What do the screens show for `CN1CCN(c2ncnc3ccc(Br)cc23)CC1`?
SW480 rereplic: -5%; KB-V1 MDR tox: inactive; MCF10A rerep: -3%; ELG1 DNA repair: 9.2µM*; KB-3-1 cytotox: inactive

What do the screens show for `CCn1c(C)nc2cc(S(=O)(=O)Nc3ccc(C)cc3)ccc21`?
SW480 rereplic: -10%; KB-V1 MDR tox: inactive; MCF10A rerep: -7%; ELG1 DNA repair: inconclusive; KB-3-1 cytotox: inactive

How did O=[N+]([O-])c1cc(C(F)(F)F)c(Cl)c([N+](=O)[O-])c1Nc1ncc(C(F)(F)F)cc1Cl do in these assays?
KB-V1 MDR tox: inconclusive; KB-3-1 cytotox: 1.5µM*

Results for CCCC(=O)OCC[N+](C)(C)C ?
SW480 rereplic: -4%; KB-V1 MDR tox: inactive; MCF10A rerep: -1%; ELG1 DNA repair: -5%; KB-3-1 cytotox: inactive

How did CN(C)C(=O)Oc1c(Cl)cc(Cl)c2cccnc12 do in these assays?
SW480 rereplic: 3%; KB-V1 MDR tox: inactive; MCF10A rerep: -11%; ELG1 DNA repair: 2%; KB-3-1 cytotox: inactive

Results for CCOC(=O)C1(CCOc2ccccc2)CCN(C2Cc3ccccc3C2)CC1 ?
SW480 rereplic: 18%; KB-V1 MDR tox: inconclusive; MCF10A rerep: 9.2µM*; ELG1 DNA repair: inconclusive; KB-3-1 cytotox: inconclusive

Results for OC(c1cccc(Cl)c1)(c1cccc(Cl)c1)C1CN2CCC1CC2 (stereo not given) ?
SW480 rereplic: 7%; KB-V1 MDR tox: inconclusive; MCF10A rerep: inconclusive; ELG1 DNA repair: inconclusive; KB-3-1 cytotox: inconclusive

Bioassay records as filed in PubChem.
